Consider 88 compounds from PubChem BioAssay AID743126 (The Scripps Research Institute Molecular Screening Center, 2013).

In all, about 370,000 compounds went through this assay and about 2,100 (0.57%) were called active. Many of the other results were omitted from the sample, so actives are more common in it than they were. Unmarked numbers belong to inactive results.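 Rule for the calls: active = inhibition above mean plus 3 SD of compounds lying within the high and low control bounds (cut at about 19% in these data); inactive = the rest.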

Chain of Group 3 secretory phospholipase A2 (Homo sapiens) (Q9NZ20 whole entry, looked up): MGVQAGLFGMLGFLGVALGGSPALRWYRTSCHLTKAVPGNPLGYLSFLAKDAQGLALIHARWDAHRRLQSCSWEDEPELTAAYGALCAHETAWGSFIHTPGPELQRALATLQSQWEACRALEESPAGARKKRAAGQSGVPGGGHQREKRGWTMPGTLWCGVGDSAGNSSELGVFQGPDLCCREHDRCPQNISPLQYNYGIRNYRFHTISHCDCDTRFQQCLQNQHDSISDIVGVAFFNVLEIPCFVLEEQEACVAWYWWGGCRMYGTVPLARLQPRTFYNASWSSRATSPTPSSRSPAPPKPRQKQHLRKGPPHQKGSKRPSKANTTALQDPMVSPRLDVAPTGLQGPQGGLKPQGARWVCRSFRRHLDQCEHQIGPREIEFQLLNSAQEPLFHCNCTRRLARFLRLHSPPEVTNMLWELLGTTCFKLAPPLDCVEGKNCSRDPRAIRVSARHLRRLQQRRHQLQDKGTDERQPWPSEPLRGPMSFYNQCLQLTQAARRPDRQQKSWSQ

The assay addresses Group 3 secretory phospholipase A2 (Homo sapiens) (UniProt Q9NZ20). Put plainly: human group III sPLA2 inhibitors, primary screen, biochemical, QFRET, BODIPY PC-A2 liposome substrate (AID 743126).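 Note: 0% = median of test compound wells and 100% = no enzyme DMSO wells.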 Conditions: QFRET BODIPY PC-A2 liposome hydrolysis, fluorescence; at 12.2 µM; stronger effect = higher value.
Take `Cc1ccc(NCc2n[nH]c(=S)n2-c2ccccc2)cc1Cl`: the inhibition is 12.3%. To `CCOC(=O)C1CCN(C(=O)C(C)(C)NC(=O)Nc2ccc(F)c(F)c2)CC1` belongs 1.05%.

As to `CC(=O)Nc1nc2ncccn2c1-c1ccc(C(F)(F)F)cc1`, the inhibition is 11.9%. Then `O=C(Nc1cc(F)cc(F)c1)OC1CCC12CCC(c1ccccc1)CC2` (stereo not drawn), with -7.77%; and `O=C(CN1CCC(NC(=O)NCc2ccccc2)CC1)Nc1ccc2c(c1)OCCO2`, with 4.02%. With `COc1ccc(CSc2nnc(SCC(=O)Nc3ccccc3C(F)(F)F)s2)cc1`, the inhibition is -11.2%.

For the compound `Cc1nc2ccc(C(=O)N3CCN(C(=O)C(C)(C)C)CC3)cc2n1C1CCCC1`, the inhibition is 3.1%. Then `O=C(Nc1ccccc1)N1CCN(Cc2nc3ccccc3c(=O)[nH]2)CC1`, with 7.43%; and `COc1ccc(Cl)cc1C(=O)NNC(=O)c1nc2nc(C)cc(C)n2n1`, with 5.45%. Then `Cc1nnc(Sc2nc3c(c(=O)[nH]c(=O)n3C)n2Cc2ccccc2)s1`, with 19.7% (active); and `O=C(C1CCCN1S(=O)(=O)c1ccccc1)N1CCc2ccccc2C1` (stereo not drawn), with -2.35%; and `COC(=O)[C@H](C(C)C)N1CCc2nnn(Cc3ccc(C)cc3)c2-c2ccccc2S1(=O)=O`, with -9.33%.

Regarding `CC(=O)OC12CCCN(C1)/C(=C/c1ccncc1)C2` (stereo not drawn), the inhibition is 8.67%. To `O=[N+]([O-])c1cc([N+](=O)[O-])c2cccnc2c1O` belongs 2.18%.

For `CN(CC(=O)Nc1ccccc1[N+](=O)[O-])Cc1ccc(Br)cc1`, the inhibition is -9.41%.

Consider `CCn1c(-c2ccncc2)n[nH]c1=S`, for which the inhibition was 3.35%.

For the compound `O=C(CSc1nnc(COc2ccccc2)n1-c1ccc(Cl)cc1)Nc1ccc2c(c1)OCO2`, the inhibition is -14.5%. For the compound `O=C(/C=C/c1c(Cl)cccc1Cl)NCc1ccccc1`, the inhibition was 20% (active).

In the case of `Cc1cccc(C)c1NC(=O)CN1C(=O)C(C)Oc2ccccc21` (stereo not drawn), the inhibition was 20.8% (active). To `C=CCN(Cc1ccc2c(c1)OCO2)C(C#CC1CC1)C(C)(C)C` (stereo not drawn) belongs 7.02%; to `COc1ccc(C(=O)NCCSc2ccccc2C)cc1`, -6.45%. To `COc1cc(/C=C/C(=O)n2cnc3ccccc32)cc(OC)c1OC` belongs 11.9%; to `CCN(CC(=O)NCCc1ccccc1)S(=O)(=O)c1ccccc1`, 0.93%.

Turning to `Nn1c(SCC(=O)Nc2cccc3ccccc23)nnc1-c1cc(-c2ccc(F)cc2)n[nH]1`, the inhibition was -0.61%. Then `COCCCNC(=O)CNC(=S)N(Cc1cc(OC)c(OC)c(OC)c1)C1CCCC1`, with 26.1% (active). Take `O=C(CSc1ccccc1F)NC1CCS(=O)(=O)C1` (stereo not drawn): the inhibition is 1.4%. For `COC(=O)[C@]12C[C@H](CC(=O)NCCCN3CCCC3=O)C(=O)N(CCc3ccc(OC)c(OC)c3)C1=C[C@H](COCc1ccccc1)O[C@@H]2C`, the inhibition was 11.1%. Then `N#CC1(Nc2ccc(-c3ccc(Cl)cc3)cc2)CCCC1`, with 23.6% (active). Then `O=[N+]([O-])c1ccccc1S(=O)(=O)Nc1cccc2cccnc12`, with 6.98%. Consider `O=S1(=O)c2ccc(Br)cc2OC[C@@H](Cc2ccccc2)N1Cc1cn(Cc2ccco2)nn1`, for which the inhibition is -4.54%. To `CCOc1ccc(-n2c(SCC(=O)Nc3cc(C)c(NC(=O)c4ccccc4)cc3OC)nnc2-c2cccc(Cl)c2)cc1` belongs 2%; to `CC(=O)Nc1ccc(Oc2ccc3c(c2)C(=O)NC3=O)cc1`, 1.41%; to `O=S1(=O)c2ccc(N3CCN(Cc4ccccc4F)CC3)cc2Oc2ccccc2CN1Cc1cn(Cc2ccc(Cl)cc2)nn1`, -0.32%. Turning to `CN1C[C@]2(C=C3CCCCC3n3c(=O)n(-c4ccccc4)c(=O)n32)N=C1NC(=O)c1ccccc1` (stereo partly drawn), the inhibition is -6.07%. On to `COc1ccnc2c1c(=O)n(Cc1cccc(F)c1)c(=O)n2C`, for which the inhibition is 0.58%. To `COc1ccc(NC(=O)C2C3C=CC(C3)C2C(=O)NCc2ccccn2)c(OC)c1` (stereo not drawn) belongs 20.6% (active); to `COC(=O)[C@H](C(C)C)N(CCc1cn(Cc2ccccc2)nn1)S(=O)(=O)c1ccc(F)cc1Br`, -2.33%; to `CCOc1ccc(Br)cc1S(=O)(=O)Nc1cccc(S(=O)(=O)N(CC)CC)c1`, -8.7%. Then `O=C(COC(=O)/C=C/c1nc2ccccc2s1)Nc1ccccc1Oc1ccccc1`, with 8.15%; and `COc1cccc(N(C)C(=O)[C@@H](C)[C@@H](O)c2ccc3ccccc3c2)c1`, with -10.3%. To `O=C(CSc1nc2ccccc2s1)NN=Cc1ccc(O)cc1O` belongs -23%; to `Cc1ccc(C2CC(c3cccc(C)c3)n3nc(N)nc3N2)cc1` (stereo not drawn), 25.2% (active); to `COc1ccccc1CC(=O)Nc1ccc(S(=O)(=O)N2CCCC2)cc1`, -5.06%.

In the case of `N#CCC[C@H]1CC[C@]2(CCCN(Cc3ccc(Cl)cc3)C2)O1`, the inhibition was 5.78%. To `Cc1ccc(S(=O)(=O)NCc2nc3ccccc3c(=O)n2N)cc1` belongs 2.93%. To `COc1ccc(C(=O)NNc2cc(C)nc(NNC(=O)c3ccc(OC)cc3)n2)cc1` belongs -3.83%. To `CC(C(=O)Nc1ccccc1-c1ccccc1)N1CCOCC1` (stereo not drawn) belongs 19.6% (active); to `C[C@@H]1COc2cccc(N3CCCC3)c2S(=O)(=O)N1C`, 2.99%.

As to `COc1ccc([C@H]2OC(=O)C[C@H]2C(=O)N2CCN(c3ccccc3F)CC2)cc1OC`, the inhibition is -0.35%. Then `COc1ccc(C(=O)OCCN2CCN(C3CN(Cc4cn(Cc5ccccc5F)nn4)S(=O)(=O)C3)CC2)cc1OC` (stereo not drawn), with -1.33%; and `Cc1c(NC(=S)NCc2ccc(F)cc2)cccc1[N+](=O)[O-]`, with 19.5% (active); and `O=C(NN=Cc1ccco1)C(=O)Nc1ccc(Cl)c([N+](=O)[O-])c1`, with 3.31%. Take `COc1cc(C(=O)NCC(=O)NCCSc2ccc(Br)cc2)cc(OC)c1OC`: the inhibition was -0.46%.

On to `CCc1ccc(NC2Nc3cc(C)nn3S2)cc1` (stereo not drawn), for which the inhibition is 23.9% (active).

As for `COC(=O)C[C@H]1CC[C@H]2[C@H](COc3ccc(NC(=O)C4CC4)cc3C(=O)N2C)O1`, the inhibition is -1.19%. To `O=C(NN1C(=O)C2CCCCC2C1=O)c1ccco1` (stereo not drawn) belongs -6.36%; to `Cc1c[nH]c2cccc(-c3ccc(Cl)cc3)c12`, -16.5%; to `C=CCN1C(=O)[C@@H](CC(=O)NCCCOCCCC)[C@]2(C(=O)OCC)CCCCC/C=C/12`, -8.97%. To `C[C@H]1CCC/C=C/C(=O)c2c(O)cc(O)cc2CC(=O)O1` belongs 4.76%. With `CC(NC(=O)COC(=O)Cn1cc(C(F)(F)F)ccc1=O)c1ccccc1` (stereo not drawn), the inhibition is 19.8% (active). To `O=S1(=O)c2c(cccc2N2CC[C@H](O)C2)O[C@@H]2CCN1C2` belongs 4.99%; to `CN(C(=O)CSc1nnc(Nc2ccccc2)s1)C1CCS(=O)(=O)C1` (stereo not drawn), -0.8%.

As for `CC1CCN(c2ccc(C(=O)O)cc2NS(=O)(=O)c2ccc(Br)s2)CC1`, the inhibition was -18.5%.

For `C=CCN1C(=O)[C@@H](CC(=O)NCCCCc2ccccc2)[C@]2(C(=O)OCC)CCCCC/C=C/12`, the inhibition was -9.75%. For `O=C(NNc1nc(N2CCCC2)nc(N2CCCC2)n1)c1ccccc1`, the inhibition is -2.93%.

On to `CN(C(N)=NC(=O)/C=C/c1ccccc1)C(C#Cc1ccccc1)Cc1ccccc1` (stereo not drawn), for which the inhibition was 2.67%. To `CCOc1ccc2[nH]c(=S)sc2c1` belongs 23.5% (active); to `Cc1cccc(NC(=S)NCCc2ccc(F)cc2)c1C`, 8.1%; to `C=CCOc1ccc(/C=N/n2cncn2)cc1OC`, 2.27%. On to `COc1cccc(Nc2nnc(SCC(=O)N3CC(C)OC(C)C3)s2)c1` (stereo not drawn), for which the inhibition is 13.8%.

In the case of `CCOC(=O)C1(Cc2cccc(OC)c2)CCCN(C(=O)CCSC)C1` (stereo not drawn), the inhibition was 19.5% (active). To `C=CCn1c(SCc2ccccc2)nc2c1c(=O)[nH]c(=O)n2C` belongs -4.25%; to `COc1ccc(C(=O)CSc2nnc(-c3cnccn3)n2-c2ccc(C)cc2)cc1`, -19.7%; to `COCCn1c(SCC(=O)Nc2cc(OC)ccc2OC)nc2c(c1=O)SC(C)C2` (stereo not drawn), 20.3% (active). Consider `c1csc(-c2nnc(SCc3nc4ccccc4[nH]3)o2)c1`, for which the inhibition is -4.46%. Then `Clc1ccc(-n2c(SC/C=C/c3ccccc3)nnc2-c2ccco2)cc1`, with -11.5%; and `COC(=O)C(C)n1cnc2c(nnn2-c2ccc(F)cc2)c1=O` (stereo not drawn), with 21.6% (active); and `CSc1ccc(NC(=O)/C=C/C(=O)O)cc1`, with 22.1% (active). To `COC(=O)C12C=C3CC(c4ccccc4)=C3C(=O)N1Cc1[nH]c3ccccc3c1C2` (stereo not drawn) belongs -7.07%; to `CCOC(=O)[C@]12CCCC=C1N(Cc1ccc(OC)cc1)C(=O)[C@@H]2CC(=O)N1CCOCC1`, 3.77%. As to `CCOC(=O)C1(Cc2cccc(OC)c2)CCCN(S(=O)(=O)c2cccnc2)C1` (stereo not drawn), the inhibition was 1.51%. Take `O=C(CC(=O)N/N=C\c1cccc(Cl)c1Cl)NCc1ccccc1`: the inhibition is -20.8%.

For the compound `CC(c1ccc(N)cc1)c1cn(C)c2ccccc12` (stereo not drawn), the inhibition is 13.1%.

As for `CCOCC(=O)NCc1ccc2c(c1)cc(C)n2C`, the inhibition is 12.3%. To `CCOc1ccc(Br)cc1CSC(=N)N` belongs 34.9% (active); to `O=C(NCCOc1ccccc1)c1ccccc1F`, 8.32%.

For `Cc1ccc(C2=CCN(C)C(=O)N2c2ccc(Cl)cc2)cc1`, the inhibition is -5.31%. To `N#Cc1ccccc1OC[C@@H](O)CN1CCC(C(O)(c2ccccc2)c2ccccc2)CC1` belongs -25.3%.

Broadly, the inhibition is the relative decrease from the control value, in per cent.
